# Bioassay records (PubChem BioAssay)
# VLA-4 inh: inhibition in human VLA-4 binding assay, primary screen, VLA-4 allosteric modulator project, MLPCN library, flow cytometry, VLA-4 expressing cells; Integrin alpha-4 (Homo sapiens), P13612; ligand binding flow cytometry; inhibition, % (about 7 µM as worked out from the volumes in the protocol); 330,000 tested, 0.2% active; in the data active = inhibition above about 50%
# Granule exo inh: LAMP-1 surface exposure blockers, TALL-104 cells – cell-based, flow cytometry, MLPCN library, primary screen. AID 651702, 2012. inhibition, % at 10 µM. 360,000 tested, 0.66% active. TALL-104 LAMP-1 surface exposure; cells stimulated with thapsigargin and PMA;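 active = inhibition above about 55%, limit read from the data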
# ABCB6 inh MLPCN: ABCB6 transporter inhibitors, primary screen, K562-ABCB6 cells, flow cytometry, MLPCN library; AID 602162, 2011; fluorescence ratio to DMSO, % at 10 µM; K562-ABCB6 porphyrin accumulation, 1 h; stronger effect = lower value; 360,000 tested, 0.19% active; ATP-binding cassette sub-family B member 6 (Homo sapiens), Q9NP58;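 active = fluorescence ratio to DMSO below 75%, the collection mean minus 3 SD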;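 also: signal is porphyrin accumulated inside mitochondria; lower ratio means ABCB6 inhibition with less porphyrin fluorescence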
# PG9 binder: binders of HIV-1 gp120 antibody PG9, primary screen, biochemical, TR-FRET; HIV-1 gp120 / PG9 antibody interaction; AID 624416, 2012; inhibition, % at 6.7 µM; 360,000 tested, 0.43% active; TR-FRET gp120-PG9 antibody binding; in the data active = inhibition above about 8.5%
# Rev-erbA mod: modulators of Rev-erb alpha DNA binding, primary screen, biochemical, FITC-DNA, fluorescence polarization, uHTS | Rev-erbα–FITC-DNA binding, 90 min | Nuclear receptor subfamily 1 group D member 1 (Homo sapiens), P20393 | 370,000 tested, 0.79% active | AID 1259318, 2017 | activity, % at 10 µM;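 active = activity above about 14%, limit read from the data; passing the limit was not always enough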
# PG9 bind confirm: binders of anti-gp120 antibody PG9, confirmation, biochemical, TR-FRET; shares compounds with PG9 binder; TR-FRET PG9 antibody binding; inhibition, % at 6.7 µM; 1,500 tested, 90% active; AID 651571, 2012; in the data active = inhibition above about 9%
# PGV04 Ab binding: binders of control antibody PGV04, counter-screen for PG9 antibody binder project, biochemical, TR-FRET, distinct HIV envelope site. inhibition, % at 6.7 µM. 1,500 tested, 95% active. shares compounds with PG9 binder. TR-FRET PGV04 antibody-gp120 binding; in the data active = inhibition above about 9.5%
# PG9 bind DR: small-molecule binders of antibody PG9, dose response, biochemical, TR-FRET, HIV-1 gp120 antibody. shares compounds with PG9 binder. IC50, µM. TR-FRET PG9 antibody-gp120 binding inhibition. 95 tested, under 10 active; in the data active = IC50 below about 10 µM
# PGV04 DR counter: binders of control antibody PGV04, dose response, counter-screen for PG9 antibody binder project, biochemical, TR-FRET, distinct HIV envelope site. shares compounds with PG9 binder. TR-FRET binding to control antibody PGV04. IC50, µM. 95 tested, 20% active
# PG126 binding DR: binders of control antibody PG126, dose response, counter-screen for PG9 antibody binder project, biochemical, TR-FRET, distinct HIV envelope site; shares compounds with PG9 binder; TR-FRET binding to antibody PG126, counterscreen; IC50, µM; 95 tested, 20% active; AID 651939, 2012
# A number is an active result; . = inactive; / = not tested or not shown. Rows were chosen to be rich in hits. Some 2% of all compounds tested hit in one or more screens of this group. Rule as the data show it, unless noted: active = IC50 below about 9 µM; inactive = the rest.
SMILES,VLA-4 inh,Granule exo inh,ABCB6 inh MLPCN,PG9 binder,Rev-erbA mod,PG9 bind confirm,PGV04 Ab binding,others
Cc1cccc(C)c1NC(=O)Cn1nnc(-c2ccncc2)n1,/,/,/,/,.,/,/,
CC(C)(N[C@@H](Cc1c[nH]c2ccccc12)C(=O)NCC(c1ccccc1)c1ccccc1)C(=O)NC1CCCCC1,/,/,/,/,.,/,/,
O=C1COc2ccc(C(=O)COC(=O)c3ccc(F)cc3Cl)cc2N1,.,.,.,31.8,.,36.8,46.8,
COc1ccc(C(=O)/C=C2/Sc3cc4c(cc3N2C)OCO4)cc1,.,.,.,40,.,56,49,PG9 bind DR=.;PGV04 DR counter=2.4;PG126 binding DR=2.4
CCCc1cc(=O)n2[nH]c(-c3cccc(Br)c3)cc2n1,.,.,.,16,.,18,29,
CCc1c(C)nc2c(Br)cccc2c1SCCC#N,.,.,.,9.6,.,13,19,
CCn1c(/C=C/c2c(C)n(CC)c3ccccc23)nc2ccccc2c1=O,.,.,.,.,.,/,/,
Cn1cc(C(=O)NCc2cccnc2)c(=O)c2cc(S(=O)(=O)N3CCCCCC3)ccc21,.,/,/,/,/,/,/,
CCc1nc(SCC(=O)Nc2ccccc2OC)c2c(C)c(C)sc2n1,.,.,.,.,.,/,/,
CCOc1cc2[nH]c(=S)n(Cc3ccc(C(=O)NCCCOC)cc3)c(=O)c2cc1OCC,.,.,.,23,.,.,13,
O=c1[nH]c(SCc2nc3ccccc3c(=O)n2-c2ccccc2)nc2ccccc12,.,.,.,13.0,.,21.7,27.5,
O=C(C1=C(O)C(=O)N(c2ncccn2)C1c1ccc(F)cc1)c1ccco1 (stereo not drawn),.,.,.,.,.,/,/,
Cc1nc2ccc(F)cc2cc1C(=O)Nc1ccc(Cl)c(Cl)c1,.,.,.,22,.,24,32,
O=C(Nc1ccc2oc(-c3ccncc3)nc2c1)c1ccccc1F,.,.,.,23.4,.,31.7,53.1,
COC(=O)C1=C(C)N(CCCC(=O)O)C(=O)NC1c1ccc(Cl)cc1 (stereo not drawn),.,.,.,.,.,/,/,
Fc1ccccc1-c1n[nH]c(=S)n1N=Cc1cccc(OCc2ccccc2)c1,/,/,/,/,.,/,/,
CC(=O)Nc1ccc(-c2ccnc3c2CC(C)(C(=O)Nc2ccccc2)O3)cc1 (stereo not drawn),/,.,.,.,.,/,/,
CCN(CC(=O)NC(C)C)Cc1nc2c(Br)cc(Br)cc2c(=O)[nH]1,.,.,.,23,.,40,52,
Cc1ccccc1NC(=O)c1sc2nc3c(c(-c4ccco4)c2c1N)CCCC3,.,.,.,71,.,62,71,
Cc1ccc(C(=O)C2=C(O)C(=O)N(c3ncccn3)C2c2ccccc2F)o1 (stereo not drawn),.,.,.,13.6,.,25.0,32.3,
Cn1cc(Cl)c(C(=O)Nc2nc3ccc([N+](=O)[O-])cc3s2)n1,.,.,.,.,.,/,/,
CC(NCc1ccco1)C(=O)N1CCCN(C)CC1 (stereo not drawn),/,/,/,/,.,/,/,
Cc1cc(C)cc(NC(=O)C2CCN(S(=O)(=O)c3ccc4[nH]c(=O)ccc4c3)CC2)c1,.,.,.,13,.,16,30,
